BJeLR lethal: MLPCN primary cell-based screen for lethality selective to Ras in HRASV12 cells | BJeLR (HRASV12) viability, CellTiter-Glo ATP luminescence, 48 h | inhibition, % (no concentration beside the values) | 300,000 tested, 0.17% active | AID 1554, 2009; in the data active = inhibition above about 50%
3CLpro inhibitor: SARS-CoV 3CLpro protease inhibitors, primary screen, biochemical, quenched FRET; 290,000 tested, 0.14% active; AID 1706, 2009; recombinant SARS-CoV 3CLpro, quenched FRET peptide cleavage; inhibition, % at 6 µM; Replicase polyprotein 1ab (Severe acute respiratory syndrome coronavirus), P0C6X7; in the data active = inhibition above about 12%
SSB-PriA inh: inhibitors of Klebsiella pneumoniae PriA binding to SSB C-terminal tail, primary screen, biochemical, AlphaScreen; AlphaScreen SSBct-PriA binding, biotinylated peptide; inhibition, % at 33 µM; AID 1272365, 2023; PriA–SSB C-terminal tail interaction (Klebsiella pneumoniae); 430,000 tested, 0.6% active; in the data active = inhibition mostly above about 37%, no sharp cut-off; inactive = mostly below about 20%;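 note: plate controls were negative control peptide for no effect and reference peptide for full effect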
An asterisk follows results filed as active; i = inactive; / = no result shown; ! = not confirmed by another sample. Compounds with a hit are over-represented: about 0.78% of the library has one in this group of screens.

SMILES	BJeLR lethal	3CLpro inhibitor	SSB-PriA inh
COC(=O)c1ccc(CSc2nc(C)cc(C(F)(F)F)n2)cc1	/	/	38*
O=[N+]([O-])c1ccc(N2CCCCC2)cc1N1CCOCC1	-1	-1	27
CCN(CC)c1ccc(/C=N/NC(=O)CN2CCCc3ccccc32)cc1	-7	3	/
O=C(CSc1nnc(-c2ccccn2)o1)Nc1ccccc1	-1	3	-9
CN(c1ccc(C(=O)NCc2cccnc2)cc1)S(=O)(=O)c1ccc(Cl)cc1	5	7	9
CC(=Nc1ncccc1C)c1c(O)[nH]c(=O)[nH]c1=O	/	/	13
CC(Oc1ccc(Cl)cc1Cl)C(=O)Nc1ccc(S(=O)(=O)Nc2cnc3ccccc3n2)cc1 (stereo unspecified)	-7	6	9
COCCn1c(-c2nc(C(=O)NC[C@H]3CCCO3)cs2)cc2ccccc21	/	/	-7
CCOC(=O)c1c(C)[nH]c(N=Nc2ccc(C)cc2C)c1C	3	3	-5
CO/N=C/c1ccc(Sc2ccccc2)c([N+](=O)[O-])c1	-9	-1	/
CCOC(=O)Nc1nc(CC(=O)Nc2ccc(S(N)(=O)=O)cc2)cs1	/	/	-2
COc1ccc2oc(-c3csc(NC(=O)c4ccc(C#N)cc4)n3)cc2c1	/	/	2
O=C(CSCC(=O)Nc1nc2ccccc2s1)Nc1nc(-c2ccccc2)c(-c2ccccc2)s1	/	/	15
CN(C)CCCNc1cc(O)c2ncccc2c1	/	/	48*
CCOc1cc(C2C(=C(O)c3ccc(S(=O)(=O)N4CCCCC4)cc3)C(=O)C(=O)N2CCOC)ccc1O (stereo unspecified)	/	/	8
CC1CC(C)CN(CCCNC(=O)c2ccc3nc(N4CCCCC4)sc3c2)C1 (stereo unspecified)	12	-1	-7
O=C(CCc1ccc(Oc2cc([N+](=O)[O-])cc([N+](=O)[O-])c2)cc1)N1CCCCCC1	1	0	39*
Cc1sc2ncnc(SCC(=O)Nc3c(C)n(C)n(-c4ccccc4)c3=O)c2c1C	/	/	84*
COc1cc2c(cc1OC)C(COc1cc(C)cc(C)c1)N(C(=O)CSCc1ccccc1)CC2 (stereo unspecified)	/	/	-8
CCOC(=O)c1ccc(NC(=O)CCSc2ccc(F)cc2)cc1	/	/	-53
CC(=O)NC(c1ccco1)c1cc(F)c2cccnc2c1O (stereo unspecified)	/	/	73*
O=[N+]([O-])c1cc(Cl)ccc1Nc1ccc(O)cc1	/	/	103*
COc1ccc(C)c2sc(N(Cc3ccccn3)C(=O)c3ccccc3SC)nc12	/	/	-2
COc1ccc(OC)c(N)c1	-1	2	74*
CC(O)c1nc(N)n[nH]1 (stereo unspecified)	/	/	-15
SMILES	BJeLR lethal	3CLpro inhibitor	SSB-PriA inh
N#Cc1nc(Cc2cccc3ccccc23)oc1N1CCOCC1	3	1	34
CCSc1ccccc1C(=O)NCCn1ccn2nc(-c3cccs3)cc12	/	/	-2
CCCN1CCCc2cc(CCNC(=O)c3c(F)cccc3F)ccc21	/	/	54*
COc1ccc(CN2CCCCCC2)cc1	4	1	-6
Cc1ccc(OCc2nc(C#N)c(N3CCC(C(N)=O)CC3)o2)cc1	/	/	56*
CCC(CO)Oc1cc(NCc2ccc(Cl)cc2)c2ncn(C(C)C)c2c1 (stereo unspecified)	/	/	4
Cc1nc(-c2ccc(N3CCN(C(=O)c4c[nH]c5ccccc45)CC3)nc2)no1	/	/	-7
O=C(CSc1nccn1-c1cccc(C(=O)NCc2ccco2)c1)Nc1ccc(Cl)cc1F	/	/	37*
COc1ccc(N(C(=O)CCl)C(C(=O)NCCc2ccccc2)c2cccs2)cc1Cl (stereo unspecified)	139*	4	-9
COCCN1CCC(NC(=O)c2c(F)cccc2F)CC1	/	/	-17
CN(CCO)c1ccc(C=NNc2ccc([N+](=O)[O-])cc2S(=O)(=O)Nc2ccccc2C(=O)O)cc1	/	/	40*
COc1cc(NC(=O)c2cccs2)c(OC)cc1NC(=O)CCC(=O)Nc1ccc2ncccc2c1	58*	-1	-13
CC1(C)Cc2cccc(OCC(=O)N[C@H](c3cccnc3)C3CCOCC3)c2O1	/	/	-3
CCCN1CCN(CCCNC(=O)c2ccc3nc(N4CCCCC4)sc3c2)CC1	10	-6	100*
N#Cc1ccccc1NC(=O)c1ccc(-n2cccn2)nn1	/	/	-8
O=S(=O)(c1ccccc1)C1CC2CCC(C1)N2S(=O)(=O)C1CC1 (stereo unspecified)	/	/	91*
CCOC(=O)C1(C)C(=NNc2cccc(Cl)c2)C(=O)C(=O)N1c1ccccc1 (stereo unspecified)	/	/	-11
Cc1nc(-c2ccc(F)cc2)sc1CCNC(=O)C(=O)Nc1cccc([N+](=O)[O-])c1	/	/	-5
O=S(=O)(c1ccc(Cl)cc1)N1CCN=C1SCc1cccc(Cl)c1	-12	-8	101*
O=C(c1ccc(=O)n(Cc2cccc(F)c2)n1)N1CCN(c2ccc(F)c(Cl)c2)CC1	/	/	6
Cc1ccc(-c2ccc(C=NN=C3NC(=O)C(CC(=O)O)S3)o2)c([N+](=O)[O-])c1 (stereo unspecified)	/	/	-1
COc1ccccc1-c1csc(N)n1	/	/	6
CN(C)c1ccc(-c2nn3c(-c4cccnc4)nnc3s2)cc1	-5	/	-1
CCOC(=O)c1c(-c2ccncc2)csc1N	5	1	-2
CC(=O)Nc1ccc(/C=N/Nc2nc3ccccc3[nH]2)cc1	67*	-1	/
SMILES	BJeLR lethal	3CLpro inhibitor	SSB-PriA inh
O=C(Nc1nnc(C2=COCCO2)o1)c1cccc(C(F)(F)F)c1	16	0	-1
COc1ccc(C)c2sc(N(CCN(C)C)C(=O)CCOc3ccccc3)nc12	/	/	15
COc1ccc(NC(=O)Cc2csc(Nc3cccc(Cl)c3)n2)c(OC)c1	/	/	16*
O=C(c1cc(-n2cccc2)ccn1)N1CCN(C/C=C/c2ccccc2)CC1	/	/	-10
CC(O)(CNC(=O)c1ccsc1)Cc1ccco1 (stereo unspecified)	/	/	8
COc1ccc(CCNC(=O)C(=O)NCC2OCCN2S(=O)(=O)c2ccc(OC)cc2)cc1 (stereo unspecified)	-12	0	-4
COc1ccc(NC(=O)NS(=O)(=O)c2ccc(C)cc2)c(OC)c1	0	1	53*
CCS(=O)(=O)N1CCCc2cc(NC(=O)c3ccccc3Cl)ccc21	/	/	-11
COc1ccc(N=Nc2cc(OC)c(N)cc2OC)cc1	/	/	62*
O=C1C(=O)N(CCN2CCOCC2)C(c2ccc([N+](=O)[O-])cc2)C1=C(O)c1ccc2c(c1)OCO2 (stereo unspecified)	/	/	-6
CCC1CCc2c(c3ccccc3[nH]c2=O)O1 (stereo unspecified)	1	2	87*
CC(=O)Nc1cccc(NC(=O)CSc2nc(CC(=O)N3CCCC(C)C3)cs2)c1 (stereo unspecified)	/	/	8
COc1cccc(N2C(=O)C3N=NN(c4ccc(C)c(F)c4)C3C2=O)c1 (stereo unspecified)	/	/	7
COc1cc(OC)c(OC)cc1C=NN(C)c1ccccc1	/	/	73*
